# Target: PHF15
# Assay: pooled miR-30 sensor sort-seq; sequence = guide strand
# Settings: shRNA
# Also: reference of the scale not given here.
row,Sequence,sensor-assay potency score (higher = more potent)
1,ATCTCGTCCAAGTCATAGCGGC,-1.39
2,TTGTCCACCTCGTCGGTCTTGG,-0.798
3,TAGATGTCGCATGACTGTCAGT,-1.14
4,TGTCGCATGACTGTCAGTGGTG,-0.605
5,TTCAATAAGTTTCATCTGCAGG,-0.499
6,TTGTCTGCTAATATAGTCCGCA,0.0345
7,TACATCTGAGTCGCTCATCTCC,-0.519

# Target: PHF19
# Assay: as above
# Settings: shRNA
row,Sequence,sensor-assay potency score (higher = more potent)
1,TTCTTGATCTCCTTGCCGCAGA,-0.66
2,TTTTCTTCTATAAACTCGCCTT,-0.149
3,TAGTTGGTGATAGATGACTTGA,-1.21
4,TAAACTTTGAATTTCATCCAGC,0.174
5,TTTATAACTGTTCAGAGCGTTG,-1.51
6,TAACATTGCAGCATCCGCAGGT,0.519
7,TTTGAAGTTGTTCTTGACCTTC,-0.341
8,TGAATCTTTTTGAAGGTGCAGA,0.0337
9,TTTTATAACTGTTCAGAGCGTT,0.145
10,TTGTTCTTGACCTTCGCCAGGG,0.174
11,TTGAATTTCATCCAGCGTGAAG,-1.1
12,TTGCTTAGAGCTGCTGACCCTC,-1.03

# Target: PHF20
# Assay: as above
# Settings: shRNA
row,Sequence,sensor-assay potency score (higher = more potent)
1,TTAACTTTCCTTCTTTATCAGG,-0.815
2,TTTGTTACTTCCACAGTCGAAA,-0.866
3,TTCTCAATGGAGTCCATCCTGT,-0.423
4,TTGTGTGAGGACCCACACCTGG,-1.15
5,TTTTAAACAGTCCACAACTTTG,-1.74
6,TTCCTTGTCTTCCTTCTCGTTC,-0.88
7,TTGAATTTACAACTGTCTCCAA,0.401
8,TTAATGGGACTTCACATCCTTT,-1.47
9,TAAACTTCTCTCGTTTATCAGG,-1.02
10,TGACAGTCTGAACTACTCCATC,-1.04
11,TTGACAGTCTGAACTACTCCAT,-0.0489
12,TAAACTTATGGTCTAGGTCGAC,-0.7

# Target: PHF23
# Assay: as above
# Settings: shRNA
row,Sequence,sensor-assay potency score (higher = more potent)
1,TAACATGTGATCAGATCCCATG,-0.921
2,TTCTTAATCTTAGCACAGGAGA,-1.04
3,TAACTTCCGCTTCTTGCTCTTC,-0.863
4,TTGCCATCTCTTCTTCTTCTTC,-0.747
5,TTCTTGCTCTTCTTGATTCGAG,-0.558
6,TTTTATAGACAACTGTCCCATT,-0.805
7,TTAACTTCCGCTTCTTGCTCTT,0.475
8,TTTAACTTCCGCTTCTTGCTCT,0.601
9,TATGCCAAAACAAAACTGCAGA,-0.479

# Source: the OligoGym collection
